PubChem BioAssay AID1159580 (chemical genetic matrix, 2015)
Values joined by “and” are separate entries in the source; they are usually repeats but may differ in a detail not shown here. Equal entries are not always repeated. Hit rate of the full screen: of about 5,500 compounds, about 2,000 (36%) were called active. Not shown: some 18% with an inconclusive outcome. Cut-off read from the data, not from the text of the source: active = normalized growth mostly below about 0.91 (no sharp cut-off); inconclusive = no clear call, values can overlap the other calls; inactive = mostly above about 0.92. This is one part of the list.

Assay: chemical genetic growth profiling, strain panel (AID 1159580);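 note: tested at 20 µM; growth read once vehicle control cultures reached saturation at 30 °C; 1 = growth at the plate median or of vehicle wells; lower values mean less growth of the strain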
Details: S. cerevisiae deletion strains, growth OD

Measured: normalized growth

CC(=O)O[C@H]1CC[C@@]2(C)C(CC[C@]3(C)C2CC=C2C4CC(C)(C)CC[C@]4(C)CC[C@]23C)C1(C)C (stereo partly drawn)
inactive: locus YAL013W, strain DEP1, hits give low values 1.02 | locus YAL021C, strain ccr4, hits give low values 0.919 | locus YAL026C, strain drs2, hits give low values 1.01 | locus YAL030W, strain snc1, hits give low values 0.979 | locus YBL061C, strain skt5, hits give low values 0.996 | locus YBR009C, strain hhf1, hits give low values 0.973 | locus YBR021W, strain FUR4, hits give low values 1.01 | locus YBR023C, strain chs3, hits give low values 0.982 | locus YBR171W, strain sec66, hits give low values 0.99 | locus YBR229C, strain ROT2, hits give low values 1 | locus YBR231C, strain swc5, hits give low values 1.01 | locus YBR279W, strain paf1, hits give low values 0.999 | locus YCL011C, strain gbp2, hits give low values 0.962 | locus YCL016C, strain dcc1, hits give low values 0.964 | locus YCL029C, strain bik1, hits give low values 1 | locus YCL061C, strain MRC1, hits give low values 0.99 | locus YCL069W, strain vba3, hits give low values 0.978 | locus YCR088W, strain abp1, hits give low values 0.991 | locus YDL005C, strain med2, hits give low values 0.988 | locus YDL035C, strain GPR1, hits give low values 1.03 | locus YDL040C, strain nat1, hits give low values 0.989 | locus YDL074C, strain BRE1, hits give low values 1.06 | locus YDL101C, strain DUN1, hits give low values 1.02 | locus YDL185W, strain tfp1, hits give low values 1.02 | locus YDL192W, strain arf1, hits give low values 1 | locus YDR001C, strain nth1, hits give low values 0.968 | locus YDR069C, strain doa4, hits give low values 0.971 | locus YDR101C, strain arx1, hits give low values 0.997 | locus YDR137W, strain rgp1, hits give low values 0.973 | locus YDR150W, strain NUM1, hits give low values 1.01 | locus YDR159W, strain sac3, hits give low values 0.998 | locus YDR162C, strain NBP2, hits give low values 1.03 | locus YDR195W, strain ref2 0.953 | locus YDR297W, strain sur2, hits give low values 1 | locus YDR318W, strain mcm21, hits give low values 1.01 | locus YDR334W, strain swr1, hits give low values 0.98 | locus YDR335W, strain msn5, hits give low values 0.989 | locus YDR388W, hits give low values 1.02 | locus YDR392W, strain spt3, hits give low values 0.889 | locus YDR502C, strain sam2, hits give low values 1.02 | locus YEL003W, strain gim4, hits give low values 1.02 | locus YEL037C, strain rad23, hits give low values 0.978 | locus YEL061C, strain CIN8 (second series), hits give low values 0.978 | locus YER015W, strain faa2, hits give low values 0.981 | locus YER016W, strain bim1, hits give low values 0.992 | locus YER110C, hits give low values 1.01 | locus YER111C, strain swi4, hits give low values 0.99 | locus YER155C, strain BEM2 (second series), hits give low values 1.02 | locus YER155C, strain BEM2, hits give low values 1.01 | locus YER167W, strain BCK2, hits give low values 1 | locus YFR010W, strain ubp6, hits give low values 0.992 | locus YGL078C, strain dbp3, hits give low values 1.06 | locus YGL086W, strain mad1, hits give low values 1.01 | locus YGL167C, strain pmr1, hits give low values 0.975 | locus YGL173C, strain kem1, hits give low values 1 | locus YGL227W, strain vid30, hits give low values 0.987 | locus YGL240W, strain doc1, hits give low values 1.01 | locus YGL248W, strain PDE1, hits give low values 1.02 | locus YGL253W, strain hxk2, hits give low values 1.02 | locus YGR078C, strain PAC10, hits give low values 1.03 | locus YGR135W, strain pre9, hits give low values 1.04 | locus YGR252W, strain gcn5, hits give low values 1.08 | locus YHR013C, strain ard1, hits give low values 0.943 | locus YHR027C, strain rpn1, hits give low values 0.983 | locus YHR030C, strain SLT2, hits give low values 1.01 and 1.03 | locus YHR079C, strain IRE1 (second series), hits give low values 1.01 | locus YHR079C, strain IRE1, hits give low values 1.03 | locus YHR094C, strain hxt1, hits give low values 1.02 | locus YHR129C, strain ARP1, hits give low values 1.01 | locus YHR142W, strain chs7, hits give low values 0.959 | locus YHR200W, strain rpn10, hits give low values 1.02 | locus YIL066C, strain RNR3, hits give low values 1.01 | locus YIL073C, strain SPO22, hits give low values 1.04 | locus YIL125W, strain kgd1, hits give low values 1.01 | locus YIR030C, strain dcg1, hits give low values 1.04 | locus YJL092W, strain hpr5, hits give low values 0.975 | locus YJL095W, strain BCK1 (second series), hits give low values 0.986 | locus YJL095W, strain BCK1, hits give low values 1.04 and 1.02 | locus YJL115W, strain asf1, hits give low values 0.968 | locus YJL129C, strain trk1, hits give low values 0.993 | locus YJL134W, strain LCB3, hits give low values 1.01 | locus YJL154C, strain vps35, hits give low values 0.975 | locus YJL164C, strain tpk1, hits give low values 0.949 | locus YJL166W, strain qcr8, hits give low values 0.999 | locus YJL168C, strain set2, hits give low values 1.02 | locus YJL187C, strain SWE1 (second series), hits give low values 1.03 | locus YJL187C, strain SWE1, hits give low values 0.986 | locus YJR043C, strain POL32, hits give low values 1.01 | locus YJR066W, strain TOR1, hits give low values 0.976 | locus YKL009W, strain mrt4, hits give low values 1 | locus YKL068W, hits give low values 1.02 | locus YKL085W, strain MDH1 (second series), hits give low values 1.01 | locus YKL085W, strain MDH1, hits give low values 1.01 | locus YKL160W, strain elf1, hits give low values 0.963 | locus YKL190W, strain CNB1, hits give low values 1.01 | locus YKR001C, strain vps1, hits give low values 0.997 | locus YKR026C, strain gcn3, hits give low values 0.991 | locus YKR091W, strain srl3, hits give low values 0.986 | locus YLL001W, strain dnm1, hits give low values 0.978 | locus YLL026W, hits give low values 0.978 | locus YLL041C, strain sdh2, hits give low values 0.976 | locus YLR027C, strain aat2, hits give low values 0.989 | locus YLR039C, strain RIC1, hits give low values 0.999 | locus YLR058C, strain SHM2, hits give low values 1.02 | locus YLR102C, strain apc9, hits give low values 1 | locus YLR113W, strain HOG1, hits give low values 1 | locus YLR221C, strain rsa3, hits give low values 1.03 | locus YLR258W, strain gsy2, hits give low values 0.962 | locus YLR262C, strain YPT6 (second series), hits give low values 0.976 | locus YLR262C, strain YPT6, hits give low values 1.01 | locus YLR268W, strain sec22, hits give low values 1.02 | locus YLR320W, strain mms22, hits give low values 1.05 | locus YLR342W, strain FKS1, hits give low values 0.991 | locus YLR357W, strain rsc2, hits give low values 0.973 | locus YLR370C, strain arc18, hits give low values 0.967 | locus YLR371W, strain rom2, hits give low values 1.02 | locus YLR384C, strain iki3, hits give low values 1 | locus YLR418C, strain cdc73, hits give low values 1.05 | locus YML016C, strain PPZ1, hits give low values 0.996 | locus YML032C, strain rad52, hits give low values 1 | locus YML120C, strain ndi1, hits give low values 0.96 | locus YML124C, strain tub3, hits give low values 1.01 | locus YMR058W, strain fet3, hits give low values 0.996 | locus YMR078C, strain ctf18, hits give low values 1.03 | locus YMR125W, strain sto1, hits give low values 0.948 | locus YMR129W, hits give low values 0.988 | locus YMR205C, strain PFK2, hits give low values 0.959 | locus YMR223W, strain ubp8, hits give low values 1.02 | locus YMR231W, strain pep5, hits give low values 0.994 | locus YMR263W, strain SAP30, hits give low values 1.03 | locus YMR307W, strain GAS1, hits give low values 1.11 | locus YNL067W, strain RPL9B, hits give low values 1.04 | locus YNL071W, strain lat1, hits give low values 0.982 | locus YNL153C, strain GIM3, hits give low values 1.03 | locus YNL183C, strain NPR1, hits give low values 0.964 | locus YNL209W, strain ssb2, hits give low values 0.984 | locus YNL233W, strain BNI4, hits give low values 1.02 | locus YNL248C, strain rpa49, hits give low values 0.918 | locus YNL250W, strain rad50, hits give low values 1.02 | locus YNL271C, strain bni1, hits give low values 1.03 | locus YNL298W, strain CLA4, hits give low values 1.03 | locus YNL307C, strain MCK1, hits give low values 1.02 | locus YNL322C, strain KRE1 (second series), hits give low values 0.982 | locus YNR049C, strain mso1, hits give low values 0.966 | locus YNR052C, strain pop2, hits give low values 1.02 | locus YOL012C, strain htz1 1.53 | locus YOL147C, strain pex11, hits give low values 1.01 | locus YOR001W, strain rrp6, hits give low values 1.01 | locus YOR061W, strain CKA2, hits give low values 1.02 | locus YOR069W, strain VPS5, hits give low values 1.01 | locus YOR070C, strain gyp1, hits give low values 1.02 | locus YOR080W, strain dia2, hits give low values 1 | locus YOR083W, strain WHI5, hits give low values 0.957 | locus YOR106W, strain vam3, hits give low values 0.929 | locus YOR136W, strain idh2, hits give low values 1.01 | locus YOR144C, strain elg1, hits give low values 1.01 | locus YOR184W, strain ser1, hits give low values 1.01 | locus YOR231W, strain MKK1, hits give low values 1 | locus YOR265W, strain rbl2, hits give low values 0.998 | locus YOR270C, strain vph1, hits give low values 1.03 | locus YOR290C, strain snf2, hits give low values 0.906 | locus YOR316C, strain cot1, hits give low values 1.01 | locus YPL051W, strain arl3, hits give low values 1.01 | locus YPL078C, strain atp4, hits give low values 0.945 | locus YPL106C, strain sse1, hits give low values 0.94 | locus YPL240C, strain hsp82, hits give low values 0.995 | locus YPL241C, strain CIN2, hits give low values 1.01 | locus YPL256C, strain CLN2, hits give low values 1.06 | locus YPR119W, strain clb2, hits give low values 1.02 | locus YPR141C, strain kar3, hits give low values 1.02 | locus YPR163C, strain tif3, hits give low values 1.02 | locus YPR167C, strain met16, hits give low values 1.02 | strain wtn01, hits give low values 1.02
